EZH2 inh – blocks human EZH2/PRC2 H3K27 methylation; Q15910; DELFIA TRF, 1 h; inhibition, % at 12.5 µM; 0.35% of 57,000 active; AID 651548;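 active = mean inhibition of replicates at least 50% and every single replicate also reaching 50%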;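 note: dimethyl H3K27 on biotinylated H3 21-44 peptide detected by antibody; plate controls were median neutral control wells for no effect and median positive control wells for full effect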
Target sequence (Q15910 whole entry, looked up): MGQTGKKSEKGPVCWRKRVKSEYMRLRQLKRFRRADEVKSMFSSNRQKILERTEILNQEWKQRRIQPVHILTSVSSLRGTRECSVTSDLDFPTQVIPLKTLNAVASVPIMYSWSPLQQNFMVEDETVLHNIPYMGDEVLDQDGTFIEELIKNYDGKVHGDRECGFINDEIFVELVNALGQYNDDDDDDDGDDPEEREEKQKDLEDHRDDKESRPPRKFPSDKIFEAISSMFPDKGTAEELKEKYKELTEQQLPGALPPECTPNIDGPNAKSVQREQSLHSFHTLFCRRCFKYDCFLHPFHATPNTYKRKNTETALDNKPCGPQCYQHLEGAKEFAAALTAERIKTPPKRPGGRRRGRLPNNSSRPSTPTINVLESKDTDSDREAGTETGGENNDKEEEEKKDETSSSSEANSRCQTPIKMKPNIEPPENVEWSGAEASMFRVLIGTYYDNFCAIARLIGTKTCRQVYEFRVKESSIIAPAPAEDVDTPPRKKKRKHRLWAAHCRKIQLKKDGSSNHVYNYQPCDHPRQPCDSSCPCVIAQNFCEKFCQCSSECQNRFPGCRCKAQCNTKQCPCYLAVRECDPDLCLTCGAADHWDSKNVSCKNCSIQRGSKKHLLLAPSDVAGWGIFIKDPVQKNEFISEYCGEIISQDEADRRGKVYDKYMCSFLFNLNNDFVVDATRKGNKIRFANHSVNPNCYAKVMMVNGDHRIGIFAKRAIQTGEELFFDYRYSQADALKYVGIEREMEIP
* marks the source's active call; other numbers are inactive results. The full list was thinned out, with hits kept by preference.

SMILES	EZH2 inh
COc1ccc2c(c1)c(CC(=O)OCc1ccccn1)c(C)n2C(=O)c1ccc(Cl)cc1	56*
Cc1ccc(S(=O)(=O)Nc2ccc3c(c2)CC(=O)N([C@H](C)CO)C[C@@H](C)[C@H](CN(C)C(=O)Nc2ccc(F)cc2)O3)cc1	6
O=c1c2ccccc2nc(CSc2nc(Cc3ccccc3)nc3ccccc23)n1-c1ccccc1	-10
CO[C@@H](CN(C)S(=O)(=O)c1ccc(C)cc1)[C@@H](C)CN(Cc1ccccc1Cl)[C@@H](C)CO	38
C[C@H]1[C@H](C)CC[C@]2(C(=O)O)CC[C@]3(C(=O)O)C(=CCC4[C@@]5(C)CC[C@H](O[C@@H]6O[C@@H](C)[C@H](O)[C@@H](O)[C@H]6O)C(C)(C)C5CC[C@]43C)[C@H]12 (some centres undefined)	19
C[C@@H]1CN([C@@H](C)CO)C(=O)CCCn2cc(nn2)CO[C@@H]1CN(C)C(=O)Nc1ccccc1C(F)(F)F	-5
C[C@@H]1CN([C@H](C)CO)C(=O)c2cccc(NS(=O)(=O)c3cn(C)cn3)c2O[C@H]1CN(C)Cc1ccccc1	5
O=C(C[C@@H]1C[C@H]2c3cc(NC(=O)Nc4ccccc4)ccc3O[C@H]2[C@H](CO)O1)NCC(F)(F)F	9
O=[N+]([O-])c1ccccc1OCCCCSc1ncccn1	5
CO[C@H]1CN(C)C(=O)c2ccc(NC(=O)c3ccno3)cc2OC[C@H](C)NC[C@H]1C	-2
O=C(NC1CC1)C1=C[C@H](c2csc3ccccc23)C[C@H](OCc2ccc(CO)cc2)O1	4
C[C@H]1CN([C@@H](C)CO)S(=O)(=O)c2ccc(C3=CCCCC3)cc2O[C@H]1CN(C)Cc1cccc(C(=O)O)c1	17
O=C(CSc1nc(-c2ccccc2)cc(=O)[nH]1)Nc1cc(C(F)(F)F)ccc1Cl	64*
CC1CC[C@]2(C(=O)OC3OC(COC4OC(CO)C(O)C(O)C4O)C(O)C(O)C3O)CC[C@]3(C(=O)O)C(=CCC4[C@@]5(C)CC[C@H](OC6OC(C)C(O)C(O)C6O)C(C)(C)C5CC[C@]43C)C2C1C (some centres undefined)	71*
C[C@@H]1CN([C@@H](C)CO)C(=O)c2cc(NS(=O)(=O)c3cccs3)ccc2O[C@H]1CN(C)Cc1ccc(-c2ccccc2)cc1	60*
COC(=O)[C@H](Cc1ccc(N=[N+]=[N-])cc1)N1CC(/C=C/[C@@H](O)Cc2ccccc2)=C[C@@H](C2CC2)O1	0
C[C@@H]1CN([C@H](C)CO)C(=O)c2cccc(NS(=O)(=O)c3cn(C)cn3)c2O[C@H]1CN(C)CC1CCCCC1	-16
COc1cccc(C#Cc2cnc3c(c2)C(=O)N([C@@H](C)CO)C[C@H](C)[C@H](CN(C)C(=O)C2CCC2)O3)c1	12
C[C@@H]1CN([C@@H](C)CO)C(=O)c2cc(C#C[C@@H](C)O)cnc2O[C@@H]1CN(C)C(=O)CN(C)C	-22
C[C@@H]1CN([C@@H](C)CO)S(=O)(=O)c2ccc(-c3ccc(F)cc3)cc2O[C@@H]1CN(C)C(=O)C1CCC1	-4
CC(C)NC(=O)Nc1ccc2c(c1)C(=O)N([C@@H](C)CO)C[C@@H](C)[C@H](CN(C)C(=O)Nc1ccccc1)O2	1
COc1cc(C2OCC3(OC4OC(CO)C(O)C(O)C4O)C(c4ccc(O)c(OC)c4)OCC23)ccc1O (centres undefined)	-21
COc1ccc(/C=C2/SC(=S)NC2=O)cc1COc1ccc(F)cc1F	92*
COc1cc(C2Oc3c(O)ccc([C@@H]4Oc5cc(O)cc(O)c5C(=O)[C@H]4O)c3C2CO)ccc1O (some centres undefined)	17
C[C@H]1CN([C@@H](C)CO)S(=O)(=O)c2ccc(/C=C/c3ccccc3)cc2O[C@H]1CN(C)Cc1ccccc1	10
SMILES	EZH2 inh
COc1ccc(NC(=O)N[C@@H]2C=C[C@H](CC(=O)NC3CCCCC3)O[C@@H]2CO)cc1	7
O=C(CCCCC(=O)N/N=C/c1ccc(-c2cccc(Cl)c2)o1)NO	-1
O=C(Oc1ccc([C@@H]2Oc3cc(O)cc(O)c3C[C@H]2O)cc1O)c1cc(O)c(O)c(O)c1	99*
CCNC(=O)C[C@H]1CC[C@H](NC(=O)C2CCOCC2)[C@@H](CO)O1	-5
C/C=C/[C@H](CCn1cc(CCO)nn1)[Si](C)(C)c1ccc(OC)cc1	27
COc1ccc2c(c1)c(CC(=O)O)c(C)n2C(=O)c1ccc(Cl)cc1	7
COC(=O)c1ccccc1NC(=O)c1cccc(NC(=O)COc2ccccc2)c1C	17
C[C@H]1CN([C@@H](C)CO)S(=O)(=O)c2ccc(Br)cc2O[C@H]1CN(C)Cc1ccccc1	-5
O=C(/C=C/c1ccc(O)c(O)c1)OCCc1ccccc1	15
O=C1C[C@@H](c2ccc(O)c(O)c2)Oc2cc(O[C@@H]3O[C@H](CO)[C@@H](O)[C@H](O)[C@H]3O)cc(O)c21	5
O=c1c(O[C@@H]2O[C@H](CO)[C@@H](O)[C@H](O)[C@H]2O)c(-c2ccc(O)c(O)c2)oc2cc(O)cc(O)c12	58*
CC(=O)N(C)C[C@@H]1Oc2cc(C#Cc3ccncc3)ccc2S(=O)(=O)N([C@H](C)CO)C[C@H]1C	-3
CC(C)NC(=O)NCC[C@@H]1CC[C@@H](NC(=O)c2ccc(F)cc2)[C@H](CO)O1	0
COC(=O)c1ccccc1NC(=S)NC(=O)COc1ccc(C)cc1	24
COC(=O)c1ccc(NC(=O)CCC(=O)c2ccc(OC)cc2)cc1	-1
Cc1ccc(-c2ccc3c(c2)O[C@H](CN(C)Cc2ccc(C(=O)O)cc2)[C@H](C)CN([C@H](C)CO)S3(=O)=O)cc1	28
C[C@@H]1CN([C@@H](C)CO)C(=O)CCCn2nncc2CO[C@H]1CN(C)C(=O)Nc1cccc2ccccc12	7
COc1ccc(C#Cc2ccc3c(c2)[C@]2(C(=O)N3)[C@H](C(=O)O)[C@H]3C(=O)O[C@H](c4ccccc4)[C@H](c4ccccc4)N3[C@@H]2c2ccccc2OCCO)cc1	75*
CCCN1C[C@@H](C)[C@H](OC)CN(C)C(=O)c2cc(NC(=O)NC3CCCCC3)ccc2OC[C@H]1C	-31
C[C@@H]1CC[C@]2(C(=O)O[C@@H]3O[C@H](CO)[C@@H](O)[C@H](O)[C@H]3O)CC[C@]3(C)C(=CCC4[C@@]5(C)C[C@@H](O)[C@H](O)C(C)(C)C5CC[C@]43C)C2[C@]1(C)O (some centres undefined)	36
O=S(=O)(NCCCCCCc1ccccc1)c1cccc2c(Cl)cccc12	55*
COC(=O)c1ccc(C2C(C(=O)c3ccco3)C(=O)C(=O)N2Cc2ccco2)cc1 (centres undefined)	-7
O=C(CCSc1nnc(-c2ccccc2)o1)Nc1ccc(F)cc1	-15
CC(C)(O)C(O)COc1c2ccoc2cc2oc(=O)ccc12 (centres undefined)	7
CCC(=O)N1C[C@H](C)[C@@H](OC)CN(C)C(=O)c2cc(NC(=O)c3cnccn3)ccc2OC[C@H]1C	7
C[C@H](CO)N1C[C@H](C)[C@H](CN(C)C(=O)Nc2ccc(F)cc2)OCc2ccccc2-c2ccccc2C1=O	19
Cc1cc(C)c(S(=O)(=O)N(C)CC(=O)Nc2cccc([N+](=O)[O-])c2)c(C)c1	-6
O=C(OC1C(c2c(O)cc(O)c(C(=O)c3ccc(O)cc3)c2O)OC(CO)C(O)C1O)c1cc(O)c(O)c(O)c1 (centres undefined)	56*
